From PubChem
In the library only some 19% were active in any assay of this set; here they are far more common.
SARS PLP yeast: SARS-CoV PLP inhibition in yeast | S. cerevisiae expressing SARS-CoV PLpro, growth rescue | Potency, µM (series often up to 32.9 µM), inactives show at the top dose activity, positive = growth rescue, hits mostly activators | 0.19% of 330,000 active; calls by dose curve; note: potency is the fitted concentration of half-maximal effect; 0% is about no effect; nearly all actives have a fitted effect of over 55% in size
Shiga inhibitor: blocks Shiga toxin action in Vero cells | Vero cells, Shiga toxin protein synthesis inhibition reporter | inhibition, % at 38.7 µM | 9.2% of 290,000 active | AID 2315; in the data active = inhibition mostly above about 28%, no sharp cut-off; inactive = mostly below about 43%; note: 0% is about no effect
AMA1-RON2 inh: disrupts binding of P. falciparum AMA1 to RON2. AlphaScreen AMA1-biotinylated RON2 peptide binding. Potency, µM (titrated, usually from 58.2 µM), inactives show at the top dose activity change, negative = inhibition, most hits filed as inhibitors. 0.2% of 360,000 active. AID 720542;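 note: potency is the fitted concentration of half-maximal effect; 0% = vehicle wells and -100% = peptide control; nearly all actives have a fitted effect of over 45% in size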
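AMA1 (3D7) with his tag at 25 nM final met compounds first, then biotinylated RON2 peptide at 25 nM; detection used donor plus acceptor beads, 10 µg/mL apiece, read by AlphaScreen after 30 min at room temperature.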
Pf growth 96h: P. falciparum growth inhibition at 96 hour, primary screen for plastid delayed-death inhibitors. P. falciparum luciferase reporter growth, 96 h. Potency, µM (top dose mostly 28.7 µM), inactives show top-dose activity change, negative = inhibition, hits mostly inhibitors. 6.9% of 320,000 active; note: potency is the fitted concentration of half-maximal effect; % is set by controls: 0 for no effect and ±100 for the full control effect
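Luminescence readout: decreased luciferase signal marks inhibited growth of reporter-expressing P. falciparum in infected red cells (2% hematocrit, 0.05% parasitemia final), exposed to compound two generations (96 h, 37 C, 5% CO2).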
Cycloheximide cs: counter-screen for Shiga toxin inhibitors: cycloheximide protein synthesis inhibition. cell reporter, cycloheximide protein synthesis inhibition counterscreen. max response, %. 12% of 300,000 active; in the data active = max response mostly above about 13%, no sharp cut-off; inactive = mostly below about 14%; note: read at 38.3 µM for the half of the compounds with a filed dose; 0% is about no effect
Pf growth 48h: inhibits P. falciparum growth in the first generation, 48 h. AID 504832. P. falciparum luciferase growth in erythrocytes, 48 h. Potency, µM (highest dose often 28.7 µM), without a hit: at the top dose activity change, negative = inhibition, usual class: inhibitors. 5.9% of 310,000 active; note: potency is the fitted concentration of half-maximal effect; % is set by controls: 0 for no effect and ±100 for the full control effect
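Luciferase-expressing parasites in RBCs, 2% Hct / 0.1% parasitemia final; RPMI 1640 + 0.5% Albumax; 37 C, 5% CO2, one generation; luminescence read-out, lower signal = inhibition.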
Starred values were filed as active, the others as inactive; ? = inconclusive; nt = no result shown; [ ] = dose if it differs, or a comment. Unless noted, calls come from the whole dose curve; as a rule, active = well fitted curve in the direction sought with a large enough effect; inconclusive = small, poorly fitted or top-dose-only effect, or another doubt; inactive = no such curve, though single readings can be large; an effect the other way counts as inactive or inconclusive.

SMILES	SARS PLP yeast	Shiga inhibitor	AMA1-RON2 inh	Pf growth 96h	Cycloheximide cs	Pf growth 48h
O=C(/C=C/c1ccco1)Nc1scc(-c2ccccc2)c1C(=O)O	-3%	29	14%	213%	22*	?
NC(=O)NC(=O)CSc1nnc(-c2ccco2)n1Cc1ccccc1	0%	-22	0%	36%	-6	5%
COC(=O)C(C)Oc1ccc(-c2nccc(-c3ccccn3)n2)cc1 (centres undefined)	0%	23	10%	113%	16*	-9%
O=S(=O)(N/N=C/c1cccnc1)c1ccc(Cl)c(Cl)c1	1%	8	0%	34%	-3	30%
O=C(NCCc1c[nH]c2ccccc12)c1ccccc1O	nt	29*	nt	nt	38*	nt
O=C(N/C(=C/c1cn(-c2ccccc2)nc1-c1ccccc1)C(=O)N1CCOCC1)c1ccc(Cl)cc1Cl	8%	-2	?	?	-1	6.6µM*
O=C(NCc1nc2ccccc2[nH]1)C1=C[C@H](c2ccc3c(c2)OCO3)C[C@H](OCCCCO)O1	0%	23	45%	4.1µM*	9	?
Cc1onc(-c2ccccc2)c1C(=O)N/N=C/c1cc(Br)c(Br)o1	-28%	-4	-21%	13µM*	-4	?
O=C(Cn1cnc2ccccc2c1=O)OCC(=O)c1ccc2c(c1)OCCO2	6%	-19	2%	-27%	2	nt
COc1ccc2c(COC(=O)c3n[nH]c4ccccc34)cc(=O)oc2c1	5%	107*	-6%	nt	26*	29%
CCN(CC)S(=O)(=O)c1ccc2c(c1)N(CC(=O)NCc1ccccn1)C(=O)CO2	-1%	25	53%	-6%	-2	29%
CC(OCC(O)CN(C)CCOc1ccccc1)c1ccc(Cl)cc1 (centres undefined)	-5%	-7	-22%	12µM*	-2	?
CCOC(=O)CSc1nnc(-c2ccc(OC)cc2OC)o1	-4%	2	-3%	?	2	-21%
CC1CN(S(=O)(=O)c2ccc(-c3nc4ccccc4s3)cc2)CC(C)O1 (centres undefined)	4%	-2	-6%	-2%	1	27%
Cc1ccc(-c2nc3c(c(=O)c4ccccc4n3C)c(=O)n2-c2ccccc2)cc1	5%	-13	-11%	?	5	-4%
CCn1c(SCC(=O)N/N=C(/C)c2ccncc2)nc2ccccc21	0%	11	39%	?	-2	-14%
CCN(CC)S(=O)(=O)c1cc(C(=O)O)ccc1OC	0%	-13	-8%	41%	0	16%
COc1ccc2c(c1)CCc1c(C(=O)NC3CCCCC3)noc1-2	17%	59*	-3%	5%	45*	176%
Cc1c2ccccc2nc2c(F)c(N(C)C)c(F)c(F)c12	-24%	23	77%	30%	28*	-5%
COCCN1CCN(C(=O)C2CCC(=O)N(CCc3cccc(F)c3)C2)CC1 (centres undefined)	1%	-3	1%	16%	0	27%
O=C(CCNS(=O)(=O)c1ccc2[nH]c(=O)oc2c1)NCc1ccccc1	3%	-8	-9%	12µM*	-9	7%
COc1ccc(Nc2ncnc3ccc(C)cc23)cc1	-14%	-3	9%	12µM*	1	?
COc1ccc2nc(C)cc(N/N=C/c3cccc(OC)c3O)c2c1	-9%	14	-3%	-9%	10	0.093µM*
COc1ccc(N(CC(=O)NCc2ccc(C)cc2)S(=O)(=O)c2c(C)noc2C)cc1	0%	-6	2%	2.3µM*	-2	?
COc1ccc(N2CCN(C(=O)c3cccc(N4C(=O)C5CC=CC(C)C5C4=O)c3)CC2)cc1 (centres undefined)	6%	-18	-2%	43%	-1	21%
COc1ccc(N(C)S(=O)(=O)c2cccc(C(=O)N3CCN(Cc4ccc5c(c4)OCO5)CC3)c2)cc1	2%	nt	-25%	13µM*	nt	?
